# From PubChem BioAssay AID463215 (Sanford-Burnham Center for Chemical Genomics, 2010)
# In all, about 4,600 compounds went through this assay and about 2,900 (63%) were called active.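 The calls were made as follows: active = inhibition of yeast growth at or above a set limit in either of two replicates at 10 µM; inactive = the rest.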 So high a share suggests a set chosen from earlier hits. The sample as a whole holds a higher share of actives than the screen did.
# Experiment: TIM10 isogenic control strain growth inhibition – single concentration, luminescence, S. cerevisiae, counter-screen for tim10-1 synthetic lethality project, confirmation (AID 463215);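 also: isogenic wild-type TIM10 control yeast grown in succinate dextrose medium; this counterscreen used the strain with wild-type TIM10; 0% = yeast with DMSO and 100% = medium wells lacking yeast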
# Conditions: BacTiter-Glo luminescence, 24 h, at 10 µM, hits give high values
row,Compound,inhibition
1,Cc1ccc(-c2nc3ccccc3c(=O)n2-c2ccc(Br)cn2)cc1,46.5% (active)
2,O=C1NC(=O)N(c2ccccc2)C(=O)/C1=C/c1ccc([N+](=O)[O-])s1,40% (active)
3,COc1cccc(N2C(=O)NC(=O)/C(=C\c3ccc([N+](=O)[O-])s3)C2=O)c1,39.2% (active)
4,Cc1cc2ccccn2c1C(C[N+](=O)[O-])c1c(F)cccc1Cl (stereo not given),36.1% (active)
5,C/C(=N/O)c1ccc2ccc3ccccc3c2c1,42.5% (active)
